In PubChem BioAssay (Tox21):
Records with an inconclusive call do not appear. The source made the active and inactive calls. Unless noted, calls come from the whole dose curve; as a rule, active = well fitted curve in the direction sought with a large enough effect in the repeat runs; inconclusive = weak or mixed curves; inactive = no such curve, though single readings can be large; an effect the other way counts as inactive or inconclusive.

Tests used:
[1] = qHTS assay to identify small molecule antagonists of the estrogen related receptor (ERR) signaling pathway from Tox21 library - cell viability counter screen (AID 1224834); note: nearly all actives have a fitted effect of over 30% in size
In short: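 In this quantitative HTS format, ERR cells receive compounds in DMSO and are incubated for 17.5 h at 37 C. Live-cell protease activity is then detected with CellTiter-Fluor.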

[2] = molecular target: Luciferin 4-monooxygenase (Photinus pyralis) (UniProt P08659); test: qHTS assay to identify small molecule inhibitors of firefly luciferase (AID 1224835); note: nearly all actives have a fitted effect of over 25% in size; note: potency is the fitted concentration of half-maximal effect
Sequence of Luciferin 4-monooxygenase (Photinus pyralis) (P08659 whole entry, looked up): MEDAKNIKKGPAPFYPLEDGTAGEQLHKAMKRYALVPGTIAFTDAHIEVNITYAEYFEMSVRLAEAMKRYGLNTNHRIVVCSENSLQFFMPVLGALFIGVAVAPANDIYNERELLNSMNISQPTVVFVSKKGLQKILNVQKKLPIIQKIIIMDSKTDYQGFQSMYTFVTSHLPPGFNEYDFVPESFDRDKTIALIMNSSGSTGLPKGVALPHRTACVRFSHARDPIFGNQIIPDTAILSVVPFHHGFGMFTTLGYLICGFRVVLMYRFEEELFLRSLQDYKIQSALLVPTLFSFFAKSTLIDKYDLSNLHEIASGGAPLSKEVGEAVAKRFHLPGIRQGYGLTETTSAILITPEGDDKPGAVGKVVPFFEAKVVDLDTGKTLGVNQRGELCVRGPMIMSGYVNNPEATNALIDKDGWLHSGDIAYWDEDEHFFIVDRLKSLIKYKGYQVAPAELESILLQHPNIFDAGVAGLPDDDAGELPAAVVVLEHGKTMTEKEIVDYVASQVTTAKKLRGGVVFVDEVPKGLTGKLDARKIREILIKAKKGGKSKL
In short: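 Quantitative HTS format; KM concentrations of both substrates. Purified P. pyralis FLuc activity quantified from luminescence images.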

[3] = qHTS assay to identify small molecule agonists of the constitutive androstane receptor (CAR) signaling pathway - cell viability counter screen (AID 1224836); note: nearly all actives have a fitted effect of over 45% in size
In short: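 Compound titrations (15 concentrations) went onto HepG2-CYP2B6-hCAR cells 4 h after seeding, alongside PK11195 at a final 0.75 uM; a 23 h, 37 C/5% CO2 incubation preceded CellTiter-Fluor viability measurement.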

[4] = qHTS assay to identify small molecule antagonists of the constitutive androstane receptor (CAR) signaling pathway - cell viability counter screen (AID 1224837); note: nearly all actives have a fitted effect of over 45% in size
In short: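 In quantitative HTS format, compounds at 15 concentrations were applied to HepG2 cells double-transfected with hCAR and CYP2B6-2.2kb under 50 nM CITCO stimulation; live-cell protease activity was read after 23 hr via CellTiter-Fluor.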

[5] = molecular target: Nuclear receptor subfamily 1 group I member 3 (Homo sapiens) (UniProt Q14994); test: qHTS assay to identify small molecule antagonists of the constitutive androstane receptor (CAR) signaling pathway (AID 1224838); note: nearly all actives have a fitted effect of over 40% in size
Sequence of Nuclear receptor subfamily 1 group I member 3 (Homo sapiens) (Q14994 whole entry, looked up): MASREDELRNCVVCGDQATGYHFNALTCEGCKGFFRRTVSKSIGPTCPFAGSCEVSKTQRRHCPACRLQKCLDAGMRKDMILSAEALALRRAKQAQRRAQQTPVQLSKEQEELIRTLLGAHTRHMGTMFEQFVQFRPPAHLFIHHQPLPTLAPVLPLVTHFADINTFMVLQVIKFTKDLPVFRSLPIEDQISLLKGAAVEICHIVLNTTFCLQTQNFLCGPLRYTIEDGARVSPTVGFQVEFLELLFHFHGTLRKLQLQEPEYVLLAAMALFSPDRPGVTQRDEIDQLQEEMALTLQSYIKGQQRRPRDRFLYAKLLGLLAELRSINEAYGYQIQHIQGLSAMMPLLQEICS
In short: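 CITCO-stimulated (50 nM final) HepG2 cells stably transfected with hCAR and CYP2B6-2.2kb luciferase were exposed to compounds at 15 concentrations for 24 h at 37 C/5% CO2. A luciferase reagent was added and luminescence recorded after 30 min.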

[6] = qHTS assay to identify small molecule antagonists of the estrogen related receptor signaling pathway with the pleiotropic PPARgamma coactivator (PGC) from Tox21 10K library - cell viability counter screen (AID 1224840; active = well fitted cell-killing curve with a large enough effect in the repeat runs, not every such curve was filed as active; note: nearly all actives have a fitted effect of over 40% in size)
In short: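 Viability counter screen, PGC/ERR cells: 17.5 h compound exposure at 37 C, CellTiter-Fluor fluorescence endpoint.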

[7] = qHTS assay to identify small molecule agonists of the estrogen related receptor signaling pathway with the pleiotropic PPARgamma coactivator (PGC) from Tox21 10K library (AID 1224842); note: nearly all actives have a fitted effect of over 15% in size
In short: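 PGC/ERR reporter cells (NTP line) were seeded 2,000 per well, rested 6 h at 37 C/5% CO2, then pin-dosed with compounds in DMSO for 18 h at 37 C; luciferase read by One-Glo luminescence after 30 min at room temperature.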

[8] = qHTS assay to identify small molecule agonists of the hypoxia (HIF-1) signaling pathway - cell viability counter screen (AID 1224844; calls by dose curve; note: nearly all actives have a fitted effect of over 50% in size)
In short: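 Same wells as the HIF-1 reporter screen; ME-180 cells carrying HRE-bla, 17 hr treatment at 37C; CellTiter-Glo luminescence read after 30 min at room temperature.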

[9] = qHTS assay to identify small molecule agonists of H2AX (AID 1224845; active = well fitted activation curve with a large enough effect in the signal ratio in the repeat runs, not every such curve was filed as active; the % refers to the signal ratio)
In short: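 Wild-type CHO-K1 cells plated overnight, then exposed 3 hr at 37C to compounds at 15 concentrations (0.76% DMSO). Lysed, then HTRF anti-pH2AX(S139)-cryptate/anti-H2AX-d2 detection after 24 hr at room temperature; emissions 665 and 620 nm.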

[10] = qHTS assay to identify small molecule agonists of the hypoxia (HIF-1) signaling pathway (AID 1224846; active = well fitted activation curve with a large enough effect in the signal ratio in the repeat runs, not every such curve was filed as active; the % refers to the signal ratio)
In short: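 In ME-180 cells bearing an HRE-bla construct, 17 h treatment with DMSO-dissolved compounds at 37C was followed by CCF4-AM loading to quantify reporter induction.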

[11] = qHTS assay to identify small molecule agonists of H2AX - cell viability counter screen (AID 1224847; calls by dose curve; note: top concentration of the series differs between compounds; nearly all actives have a fitted effect of over 30% in size)
In short: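 Read-out: CellTiter-Glo luminescence, 30 min RT. Cells: wild-type CHO-K1, 1000/well, 10% FBS, plated overnight at 37C. Treatment: 15 concentrations, 3 hr, 37C, 0.76% DMSO.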

[12] = qHTS assay to identify small molecule agonists of the estrogen related receptor (ERR) signaling pathway from Tox21 library (AID 1224849; calls by dose curve; note: nearly all actives have a fitted effect of over 15% in size); settings: ERR reporter cell line, ONE-Glo luciferase, 18 h; at 92.4 µM (top of the series) unless noted
In short: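 Reporter cells (ERR, NTP source) treated with Tox21 10K compounds 18 h, 37 C. Readout: ONE-Glo luminescence, 30 min RT.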

[13] = qHTS RealTime-Glo MT Cell Viability Assay in HepG2 cells - 24 hour (AID 1224867); note: nearly all actives have a fitted effect of over 50% in size
In short: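 Cell number in HepG2 cultures estimated from NanoLuc luminescence generated by metabolic reduction of a prosubstrate by living cells. The homogeneous, nonlytic format allowed repeated reads at 0, 8, 16, 24, 32 and 40 h of compound exposure.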

[14] = A CellTox Green Cytotoxicity Assay to monitor cytotoxicity in HEK293 cells - 0 hour (AID 1224869); note: nearly all actives have a fitted effect of over 50% in size
In short: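 Homogeneous no-lysis format: HEK293 cell suspension mixed with CellTox Green reagent, seeded, incubated 5 h at 37 C/5% CO2, then dosed by pintool with compound in DMSO.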

[15] = molecular target: Nuclear receptor subfamily 1 group I member 3 (Homo sapiens) (UniProt Q14994); test: qHTS assay to identify small molecule agonists of the constitutive androstane receptor (CAR) signaling pathway (AID 1224839); note: nearly all actives have a fitted effect of over 15% in size; note: potency is the fitted concentration of half-maximal effect;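 for activation: HepG2 cells stably carrying human CAR and a CYP2B6 luciferase reporter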
In short: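 In this screen, CAR-driven CYP2B6 promoter activity is measured by luminescence in HepG2-CYP2B6-hCAR cells after 24 h with test compounds and 0.75 uM PK11195 (final concentration).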

[16] = molecular target: Thyrotropin receptor (Homo sapiens) (UniProt P16473); test: qHTS assay to identify small molecule agonists of the thyroid stimulating hormone receptor (TSHR) signaling pathway (AID 1224843; calls by dose curve; note: nearly all actives have a fitted effect of over 45% in size)
Sequence of Thyrotropin receptor (Homo sapiens) (P16473 whole entry, looked up): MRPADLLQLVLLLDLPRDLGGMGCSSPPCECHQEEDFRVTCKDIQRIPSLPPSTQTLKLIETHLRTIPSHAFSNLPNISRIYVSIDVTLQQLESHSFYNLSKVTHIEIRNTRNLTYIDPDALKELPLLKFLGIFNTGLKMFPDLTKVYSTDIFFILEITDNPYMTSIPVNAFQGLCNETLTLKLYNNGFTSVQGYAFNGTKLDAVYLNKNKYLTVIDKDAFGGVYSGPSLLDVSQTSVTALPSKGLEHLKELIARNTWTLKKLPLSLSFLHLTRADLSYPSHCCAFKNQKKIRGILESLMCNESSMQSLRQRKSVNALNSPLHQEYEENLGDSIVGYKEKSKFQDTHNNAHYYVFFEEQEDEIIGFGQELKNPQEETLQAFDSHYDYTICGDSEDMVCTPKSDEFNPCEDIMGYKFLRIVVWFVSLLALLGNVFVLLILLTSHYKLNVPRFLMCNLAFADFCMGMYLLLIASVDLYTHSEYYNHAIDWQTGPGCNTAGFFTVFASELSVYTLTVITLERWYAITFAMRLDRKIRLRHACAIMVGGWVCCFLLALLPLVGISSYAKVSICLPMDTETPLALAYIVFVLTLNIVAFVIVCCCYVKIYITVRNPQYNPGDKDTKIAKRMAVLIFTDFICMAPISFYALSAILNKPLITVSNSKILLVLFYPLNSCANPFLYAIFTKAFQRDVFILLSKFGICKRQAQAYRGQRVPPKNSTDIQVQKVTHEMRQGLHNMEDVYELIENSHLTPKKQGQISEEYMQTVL
In short: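 Compounds are titrated over 15 concentrations, in triplicate, onto TSHR-HEK293 cells seeded at 800/well. Plates sit 30 min at room temperature before cAMP-d2 and anti-cAMP cryptate are added; signal is read after a further hour.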

[17] = qHTS RealTime-Glo MT Cell Viability Assay in HEK293 cells - 32 hour (AID 1224868); note: top concentration of the series differs between compounds; nearly all actives have a fitted effect of over 50% in size
In short: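 Homogeneous bioluminescent viability format in HEK293 cells (600 cells/well). Following 5 h at 37 C/5% CO2, 23 nL compound was pintooled; the signal was measured repeatedly during 40 h incubation.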

[18] = qHTS assay to identify small molecule antagonists of the estrogen related receptor signaling pathway with the pleiotropic PPARgamma coactivator (PGC) from Tox21 10K library (AID 1224841; call rule not given here)
In short: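 In the PGC/ERR line, DMSO solutions of test chemicals are pin-delivered to 2,000 cells/well six hours after dispensing. Following eighteen hours' incubation, One-Glo reagent is added and luminescence recorded.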

[19] = qHTS assay to identify small molecule antagonists of the estrogen related receptor (ERR) signaling pathway from Tox21 library (AID 1224848); note: nearly all actives have a fitted effect of over 50% in size
In short: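 First, 2,000 ERR cells per well were plated and held 6 h at 37 C/5% CO2. Next, compounds in DMSO were pinned in and left 18 h at 37 C. Finally, ONE-Glo was added and luminescence read after 30 min at room temperature.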
% is set by controls: 0 for no effect and ±100 for the full control effect.

N#Cc1ccc(CC(=O)c2cccc(C(F)(F)F)c2)cc1
inactive: Potency [1] | Potency [2] | Potency [3] | Potency [4] | Potency [5] | Potency [6] | Potency [7] | Potency [8] | Potency [9] | outcome [10] | Potency [11] | activity change, positive = activation [12] -29.1% | outcome [13] | Potency [14]

Nc1ccc(F)cc1F
inactive: Potency [1] | Potency [2] | Potency [3] | Potency [4] | Potency [5] | Potency [15] | Potency [6] | Potency [16] | Potency [9] | outcome [10] | Potency [11] | outcome [13] | Potency [17] | Potency [14]

CO[C@@H]1[C@@H](O[C@@H]2O[C@H](C)[C@@H](O[C@H]3C[C@@](C)(O)[C@@H](O)[C@H](C)O3)[C@H](N(C)C)[C@H]2O)[C@@H](CC=O)C[C@@H](C)[C@@H](O[C@@H]2CC[C@H](N(C)C)[C@@H](C)O2)/C=C/C=C/C[C@@H](C)OC(=O)C[C@H]1OC(C)=O
inactive: Potency [1] | Potency [2] | Potency [3] | Potency [4] | Potency [5] | Potency [15] | Potency [6] | Potency [8] | Potency [9] | outcome [10] | Potency [11] | outcome [13] | Potency [17] | Potency [14]

CC1(COc2ccc(CC3SC(=O)NC3=O)cc2)CCCCC1 (centres undefined)
active: Potency [2] 27.5 µM
inactive: Potency [1] | Potency [3] | Potency [4] | Potency [5] | Potency [18] | Potency [16] | Potency [9] | outcome [10] | Potency [11] | Potency [19] | activity change, positive = activation [12] 7.77% [at 42.5 µM] | outcome [13] | Potency [17] | Potency [14]

O=P(c1ccccc1)(c1ccccc1)c1ccccc1
inactive: Potency [1] | Potency [2] | Potency [3] | Potency [4] | Potency [5] | Potency [6] | Potency [16] | Potency [8] | Potency [9] | outcome [10] | Potency [11] | outcome [13] | Potency [17] | Potency [14]

CCCC1CCCC(=O)O1 (centres undefined)
inactive: Potency [1] | Potency [2] | Potency [3] | Potency [4] | Potency [15] | Potency [6] | Potency [16] | Potency [9] | outcome [10] | Potency [11] | outcome [13] | Potency [17] | Potency [14]

O=C(OCCN1CCOCC1)c1cccnc1Nc1cccc(C(F)(F)F)c1
inactive: Potency [1] | Potency [2] | Potency [3] | Potency [4] | Potency [15] | Potency [6] | Potency [16] | Potency [8] | Potency [9] | Potency [11] | outcome [13] | Potency [14]

CC1(C)[C@@H]2CC[C@]3(C2)[C@@H]1C(=O)CCC3(C)C
inactive: Potency [1] | Potency [2] | Potency [3] | Potency [4] | Potency [15] | Potency [6] | Potency [16] | Potency [8] | Potency [9] | outcome [10] | Potency [11] | outcome [13] | Potency [17] | Potency [14]

O=C(O)c1ccc2cc(O)ccc2c1
active: Potency [2] 62.4 µM
inactive: Potency [1] | Potency [3] | Potency [4] | Potency [5] | Potency [15] | Potency [8] | Potency [9] | outcome [10] | Potency [11] | outcome [13] | Potency [17] | Potency [14]

CC1(C)C(=O)NC(=O)N1CO
inactive: Potency [1] | Potency [2] | Potency [3] | Potency [4] | Potency [15] | Potency [6] | Potency [16] | Potency [8] | Potency [9] | outcome [10] | Potency [11] | outcome [13] | Potency [17] | Potency [14]

CC(C)CCCCCOC(=O)CS
inactive: Potency [1] | Potency [2] | Potency [3] | Potency [4] | Potency [5] | Potency [15] | Potency [6] | Potency [8] | Potency [9] | outcome [10] | Potency [11] | outcome [13] | Potency [17] | Potency [14]

Cc1ccc2ccccc2c1[N+](=O)[O-]
inactive: Potency [1] | Potency [2] | Potency [3] | Potency [4] | Potency [15] | Potency [6] | Potency [16] | Potency [8] | Potency [9] | outcome [10] | Potency [11] | outcome [13] | Potency [17] | Potency [14]

O=C(O)c1cc(C(=O)O)cc([N+](=O)[O-])c1
inactive: Potency [1] | Potency [2] | Potency [3] | Potency [4] | Potency [5] | Potency [15] | Potency [6] | Potency [9] | outcome [10] | Potency [11] | outcome [13] | Potency [17] | Potency [14]

OCCOc1cccc(OCCO)c1
inactive: Potency [1] | Potency [2] | Potency [3] | Potency [4] | Potency [5] | Potency [6] | Potency [18] | Potency [7] | Potency [16] | Potency [8] | Potency [9] | outcome [10] | Potency [11] | activity change, positive = activation [12] 0.271% | outcome [13] | Potency [17] | Potency [14]

CCCCCCCCCCCCCCCCC(=O)O
inactive: Potency [1] | Potency [2] | Potency [3] | Potency [4] | Potency [5] | Potency [15] | Potency [6] | Potency [16] | Potency [9] | outcome [10] | Potency [11] | outcome [13] | Potency [17] | Potency [14]

CCCc1nc(C)c2c(=O)[nH]c(-c3cc(S(=O)(=O)N4CCN(CC)CC4)ccc3OCC)nn12
inactive: Potency [1] | Potency [2] | Potency [3] | Potency [4] | Potency [5] | Potency [15] | Potency [6] | Potency [8] | Potency [9] | outcome [10] | Potency [11] | outcome [13] | Potency [17] | Potency [14]

CCCCC(CC)COCCC#N (centres undefined)
inactive: Potency [1] | Potency [2] | Potency [3] | Potency [4] | Potency [5] | Potency [15] | Potency [6] | Potency [16] | Potency [9] | outcome [10] | Potency [11] | outcome [13] | Potency [17] | Potency [14]

O=[N+]([O-])c1cccc(I)c1
inactive: Potency [1] | Potency [2] | Potency [3] | Potency [4] | Potency [15] | Potency [6] | Potency [16] | Potency [8] | Potency [9] | outcome [10] | Potency [11] | outcome [13] | Potency [17] | Potency [14]

CCOc1ccc2c(c1)C(C)CC(C)(C)N2 (centres undefined)
inactive: Potency [1] | Potency [3] | Potency [4] | Potency [6] | Potency [16] | Potency [8] | outcome [10] | Potency [11] | outcome [13] | Potency [17] | Potency [14]
active: Potency [2] 31.7 µM | Potency [15] 27.3 µM
